PubChem BioAssay (NCATS)
Records with an inconclusive call do not appear. Where a call stands in place of a potency, no number is given. Active and inactive are the calls of the source. Calls come from the whole dose curve; as a rule, active = well fitted inhibition curve with a large enough effect; inconclusive = small, poorly fitted or top-dose-only effect, or effect the other way; inactive = flat fitted curve, though single readings scatter.

What follows are compounds tested against ATP-dependent 6-phosphofructokinase (Trypanosoma brucei brucei) (UniProt O15648) (assay: qHTS Assay to Find Inhibitors of T. brucei phosphofructokinase: hit validation (AID 492961;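 note: luminescence reports ADP formed as PFK phosphorylates fructose-6-phosphate with ATP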)). Settings: T. brucei PFK, ADP-Glo luminescence; series mostly up to 51.4 µM.
Sequence of ATP-dependent 6-phosphofructokinase (Trypanosoma brucei brucei) (O15648 whole entry, looked up): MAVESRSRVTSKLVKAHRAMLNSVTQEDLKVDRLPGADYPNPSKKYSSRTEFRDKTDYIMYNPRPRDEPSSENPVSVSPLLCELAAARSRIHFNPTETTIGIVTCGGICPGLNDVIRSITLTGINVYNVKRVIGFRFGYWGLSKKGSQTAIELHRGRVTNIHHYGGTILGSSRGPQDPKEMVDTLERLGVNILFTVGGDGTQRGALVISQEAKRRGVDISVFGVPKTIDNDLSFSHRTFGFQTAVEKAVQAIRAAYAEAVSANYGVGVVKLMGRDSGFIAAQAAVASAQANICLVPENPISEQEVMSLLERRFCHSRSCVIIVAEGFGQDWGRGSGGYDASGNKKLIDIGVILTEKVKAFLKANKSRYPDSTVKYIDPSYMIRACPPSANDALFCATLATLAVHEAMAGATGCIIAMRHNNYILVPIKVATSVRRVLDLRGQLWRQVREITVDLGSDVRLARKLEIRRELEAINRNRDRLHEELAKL
Outline: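 Inhibition of parasite PFK is measured as reduced ADP formation, quantified via luciferase after ATP depletion. Assay used 0.1 mM ATP, 0.5 mM F6P, 1.25 nM enzyme, 45 min incubation.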

Compound	Potency
COC(=O)c1ccccc1O	inactive
CCN(CC)CCOc1ccc2nc(N(C)C)sc2c1	inactive
OC[C@H]1O[C@@H]2O[C@H]3[C@H](O)[C@@H](O)[C@@H](O[C@H]4[C@H](O)[C@@H](O)[C@@H](O[C@H]5[C@H](O)[C@@H](O)[C@@H](O[C@H]6[C@H](O)[C@@H](O)[C@@H](O[C@H]7[C@H](O)[C@@H](O)[C@@H](O[C@H]1[C@H](O)[C@H]2O)O[C@@H]7CO)O[C@@H]6CO)O[C@@H]5CO)O[C@@H]4CO)O[C@@H]3CO	inactive
CN(C)CCCSc1ccccc1NC(=O)/C=C/c1ccccc1	inactive
CCCCCCCCCCCC(=O)N(CCO)CCO	inactive
O=C(O)CC/C=C\CC[C@@H]1[C@@H](N2CCCCC2)[C@@H](O)C[C@@H]1OCc1ccc(-c2ccccc2)cc1	inactive
O=C(Nc1ccc(O)cc1)c1ccccc1O	inactive
Cc1ncc(C[n+]2csc(CCO)c2C)c(N)n1	inactive
CCCCCCCCCCCCOCCCN	inactive
Cc1cccc(C)c1NC(=O)NC1=CCCN1C	inactive
C=CC(=O)O	inactive
CSc1nc2cc(Oc3cccc(Cl)c3Cl)c(Cl)cc2[nH]1	inactive
C=CCOc1ccc(CC(=O)O)cc1Cl	inactive
N[C@@H](Cc1cc(I)c(Oc2ccc(O)c(I)c2)c(I)c1)C(=O)O	inactive
NCCO/C=C/[C@H](N)C(=O)O	inactive
FC(F)OC(Cl)C(F)(F)F (stereo unspecified)	inactive
O=C(O)CCC/C=C\C[C@@H]1[C@@H](/C=C/[C@@H](O)COc2cccc(C(F)(F)F)c2)[C@H](O)C[C@@H]1O	inactive
S=C=Nc1ccc(N=C=S)cc1	inactive

Compound	Potency
C[C@H]1O[C@@H](O[C@H]2[C@@H](O)C[C@H](O[C@H]3[C@@H](O)C[C@H](O[C@H]4CC[C@@]5(C)[C@H](CC[C@@H]6[C@@H]5C[C@@H](O)[C@]5(C)[C@@H](C7=CC(=O)OC7)CC[C@]65O)C4)O[C@@H]3C)O[C@@H]2C)C[C@H](O)[C@@H]1O	inactive
CC(=O)NCCCS(=O)(=O)O	inactive
CC(C)(C)CC(C)(C)c1cc(Cc2cc(C(C)(C)CC(C)(C)C)cc(-n3nc4ccccc4n3)c2O)c(O)c(-n2nc3ccccc3n2)c1	inactive
O=P(O)(O)OC[C@H]1O[C@](O)(COP(=O)(O)O)[C@@H](O)[C@@H]1O	inactive
COc1cc2c(cc1OC)[C@@H](Cc1cc(OC)c(OC)c(OC)c1)[N+](C)(CCCOC(=O)CC/C=C/CCC(=O)OCCC[N+]1(C)CCc3cc(OC)c(OC)cc3[C@H]1Cc1cc(OC)c(OC)c(OC)c1)CC2 (stereo partly specified)	inactive
Oc1cc(O)cc(O)c1	inactive
CN[C@@H]1[C@H](O[C@H]2[C@H](O[C@H]3[C@H](O)[C@@H](O)[C@H](N=C(N)N)[C@@H](O)[C@@H]3N=C(N)N)O[C@@H](C)[C@]2(O)C=O)O[C@@H](CO)[C@H](O)[C@H]1O	inactive
CCCCC[C@H](O)/C=C/[C@H]1[C@H](O)CC(=O)[C@@H]1C/C=C\CCCC(=O)O	inactive
CC(C)c1ncc([N+](=O)[O-])n1C	inactive
COc1ccc2c(=O)c(C)c(-c3ccccc3)oc2c1CN(C)C	inactive
Cc1ncc[nH]1	inactive
CN1C(=O)OC(C)(C)C1=O	inactive
CCN(CC)CCCC(C)Nc1cc(/C=C/c2ccccc2Cl)nc2cc(Cl)ccc12 (stereo unspecified)	inactive
CCC(C)[C@@H](N)C(=O)O (stereo partly specified)	inactive
Nc1nccs1	inactive
O=C(O[C@H]1CN2CCC1CC2)N1CCc2ccccc2[C@@H]1c1ccccc1	inactive
O=[n+]1ccn([O-])c2ccccc21	inactive
OB(O)O	inactive
